Assay results: PubChem BioAssay (Tox21)
Inconclusive results are not listed. Active and inactive are the calls of the source. Unless noted, calls follow the shape of the dose curve; as a rule, active = well fitted curve in the direction sought with a large enough effect in the repeat runs; inconclusive = weak or mixed curves; inactive = no such curve, though single readings can be large; an effect the other way counts as inactive or inconclusive.

Legend:
[1] = qHTS RealTime-Glo MT Cell Viability Assay in HepG2 cells - 16 hour (AID 1224885); also: nearly all actives have a fitted effect of over 50% in size
Procedure, shortened: (§1)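 Cells + NanoLuc/prosubstrate dispensed (600 cells/well) → 5 h at 37 C/5% CO2 → compounds in DMSO transferred → 40 h incubation at 37 C, luminescence read at 0, 8, 16, 24, 32, 40 h.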

[2] = qHTS RealTime-Glo MT Cell Viability Assay in HEK293 cells - 24 hour (AID 1224886); also: top concentration of the series differs between compounds; nearly all actives have a fitted effect of over 50% in size
Procedure, shortened: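 Tox21 10K qHTS, HEK293, 600 cells/well, RealTime-Glo reagent co-dispensed with cells; 5 h preincubation, compound by pintool, 37 C, luminescence at 0–40 h.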

[3] = qHTS RealTime-Glo MT Cell Viability Assay in HEK293 cells - 8 hour (AID 1224887); also: top concentration of the series differs between compounds; nearly all actives have a fitted effect of over 50% in size
Procedure, shortened: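 Real-time viability in HEK293: signal arises when living cells convert a prosubstrate for NanoLuc in the medium, so luminescence tracks viable cell number. Compound (23 nL, DMSO) added 5 h post-seeding; kinetic reads at 0–40 h, 37 C.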

[4] = A CellTox Green Cytotoxicity Assay to monitor cytotoxicity in HEK293 cells - 16 hour (AID 1224888); also: nearly all actives have a fitted effect of over 35% in size
Procedure, shortened: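 Cells (HEK293, 600/well) and dye reagent are dispensed together. After 5 h at 37 C, 23 nL compound is pinned in. Plates stay at 37 C for 40 h with fluorescence read at 0h, 8h, 16h, 24h, 32h and 40h.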

[5] = qHTS RealTime-Glo MT Cell Viability Assay in HepG2 cells - 0 hour (AID 1224889); also: nearly all actives have a fitted effect of over 50% in size; also: potency is read from the fitted curve at half-maximal effect
Procedure, shortened: as §1

[6] = A CellTox Green Cytotoxicity Assay to monitor cytotoxicity in HepG2 cells - 8 hour (AID 1224890); also: nearly all actives have a fitted effect of over 45% in size
Procedure, shortened: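 Cells and non-lytic dye reagent are dispensed together (600 HepG2 cells/well) and incubated 5 h before DMSO compound transfer. Kinetic fluorescence is then recorded in the same wells during 40 h at 37 C.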

[7] = qHTS assay to identify small molecule antagonists of the estrogen receptor alpha (ER-alpha) signaling pathway using the BG1 cell line in the presence of 0.1 nM 17-beta-estradiol - cell viability counter screen (AID 1259241); also: nearly all actives have a fitted effect of over 40% in size
Procedure, shortened: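 Cells were plated and left 24 hr, compounds in DMSO were pinned in, 17beta-estradiol was added to 0.1 nM final, and after 22 hr CellTiter-Fluor reagent was added for 30 min before fluorescence was read.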

[8] = qHTS assay to identify small molecule antagonists of the androgen receptor (AR) signaling pathway using the MDA cell line in the presence of 0.5 nM R1881 - cell viability counter screen (AID 1259242); also: nearly all actives have a fitted effect of over 45% in size
Procedure, shortened: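 Steps: plate MDA-kb2 cells, rest 5 hr at 37C without CO2; pin in compounds in DMSO; add R1881 to 0.5 nM final; incubate 16 hr; add CellTiter-Fluor, 30 min; read fluorescence.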

[9] = molecular target: Estrogen receptor (Homo sapiens) (UniProt P03372); test: qHTS assay to identify small molecule antagonists of the estrogen receptor alpha (ER-alpha) signaling pathway using the BG1 cell line in the presence of 0.1 nM 17-beta-estradiol (AID 1259244); also: nearly all actives have a fitted effect of over 50% in size
Sequence of Estrogen receptor (Homo sapiens) (P03372 whole entry, looked up): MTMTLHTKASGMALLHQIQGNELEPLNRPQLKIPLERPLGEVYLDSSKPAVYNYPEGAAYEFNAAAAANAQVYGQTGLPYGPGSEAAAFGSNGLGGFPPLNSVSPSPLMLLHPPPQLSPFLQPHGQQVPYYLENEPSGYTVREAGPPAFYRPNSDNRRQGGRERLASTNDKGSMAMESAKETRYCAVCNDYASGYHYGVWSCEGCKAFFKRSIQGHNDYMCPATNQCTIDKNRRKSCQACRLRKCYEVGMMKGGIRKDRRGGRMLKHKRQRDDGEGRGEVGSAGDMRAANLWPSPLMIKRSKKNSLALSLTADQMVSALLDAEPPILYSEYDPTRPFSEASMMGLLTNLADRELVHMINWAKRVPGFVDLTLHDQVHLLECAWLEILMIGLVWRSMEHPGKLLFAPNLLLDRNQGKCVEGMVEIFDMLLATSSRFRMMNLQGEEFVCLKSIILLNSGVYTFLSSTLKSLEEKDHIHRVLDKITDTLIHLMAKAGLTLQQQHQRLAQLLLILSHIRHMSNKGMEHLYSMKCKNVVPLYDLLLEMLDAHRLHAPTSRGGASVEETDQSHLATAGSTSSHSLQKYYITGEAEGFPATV
Procedure, shortened: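 Antagonist mode: compounds in DMSO are pinned onto VM7Luc4E2 reporter cells, 0.1 nM final 17beta-estradiol is added, and after 22 h at 37C luciferase luminescence is measured with ONE-Glo.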

[10] = qHTS assay to identify small molecule phospholipidosis (PLD) inducers (AID 1259344; active = well fitted curve in the direction sought with a large enough effect; an effect the other way counts as inactive or inconclusive)
Procedure, shortened: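 After 4 h attachment on collagen I, HepG2 cells were dosed with compound alongside LipidTOX Red, kept 24 h at 37 C, fixed, and imaged for lamellar phospholipid pits.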

[11] = qHTS assay to identify small molecule HDAC inhibitors (AID 1259364);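 also: wild-type HCT-116 cells with endogenous class I/II HDAC activity; top concentration of the series differs between compounds; nearly all actives have a fitted effect of over 45% in size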
Procedure, shortened: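 Cells (HCT-116, wild type) are seeded at 1,500 per well, incubated overnight, treated with compound in DMSO for 2 hr, then developed with HDAC-Glo I/II reagent for 30 min at room temperature.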

[12] = qHTS assay to identify small molecule HDAC inhibitors - cell viability counter screen (AID 1259365)
Procedure, shortened: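 Counter screen in wild-type HCT-116 cells: compounds dissolved in DMSO are pin-transferred onto overnight-plated cells and left 2hr at 37C. ATP-based CellTiter-Glo luminescence then measures viable cells.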

[13] = qHTS assay to identify small molecule agonists of the sonic hedgehog signaling (Shh) pathway - cell viability counter screen (AID 1259366); also: nearly all actives have a fitted effect of over 50% in size
Procedure, shortened: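 Cells are plated at 2,000 per well and left 4hr at 37C, 5% CO2 before compound addition. After 23hr of treatment, CellTiter-Fluor reagent is added for 1hr at 37C and fluorescence is measured.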

[14] = qHTS assay to identify small molecule antagonists of the sonic hedgehog signaling (Shh) pathway - cell viability counter screen (AID 1259367); also: nearly all actives have a fitted effect of over 55% in size
Procedure, shortened: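 Conditioned medium drove Shh signaling in 3T3 Gli1-Luc cells exposed to compounds at 37C and 5% CO2. Viability was determined from CellTiter-Fluor fluorescence, with reagent incubated 1 hr after 23 hr of treatment.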

[15] = qHTS assay to identify small molecule antagonists of the sonic hedgehog signaling (Shh) pathway (AID 1259369; calls by dose curve; also: nearly all actives have a fitted effect of over 45% in size)
Procedure, shortened: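 Cells are plated and held 4hr at 37 C, compounds (DMSO) are pinned in, conditioned medium is added to stimulate the pathway, and after 24hr luciferase reagent is added for 30min before luminescence is read.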

[16] = molecular target: Estrogen receptor beta (Homo sapiens) (UniProt Q92731); test: qHTS assay to identify small molecule agonists of the estrogen receptor beta (ER-beta) signaling pathway (AID 1259377; active = well fitted activation curve with a large enough effect in the signal ratio in the repeat runs, not every such curve was filed as active; the % refers to the signal ratio)
Sequence of Estrogen receptor beta (Homo sapiens) (Q92731 whole entry, looked up, the tested form may be a part): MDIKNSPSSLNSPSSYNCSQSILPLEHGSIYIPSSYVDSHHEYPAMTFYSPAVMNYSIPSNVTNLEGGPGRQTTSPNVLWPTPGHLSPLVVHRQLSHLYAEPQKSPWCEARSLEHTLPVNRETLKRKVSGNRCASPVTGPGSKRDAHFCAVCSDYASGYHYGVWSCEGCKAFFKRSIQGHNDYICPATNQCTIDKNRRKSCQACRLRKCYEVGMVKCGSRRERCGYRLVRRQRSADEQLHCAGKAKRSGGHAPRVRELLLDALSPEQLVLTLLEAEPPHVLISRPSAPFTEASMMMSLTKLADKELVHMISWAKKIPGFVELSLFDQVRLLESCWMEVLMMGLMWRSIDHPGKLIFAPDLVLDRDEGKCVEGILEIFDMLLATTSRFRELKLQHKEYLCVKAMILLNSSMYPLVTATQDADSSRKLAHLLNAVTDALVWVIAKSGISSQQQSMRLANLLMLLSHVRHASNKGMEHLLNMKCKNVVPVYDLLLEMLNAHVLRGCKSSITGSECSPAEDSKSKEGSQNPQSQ
Procedure, shortened: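 Agonist mode cell assay in GripTite HEK293T cells expressing an ER-beta fusion that drives beta-lactamase from an Upstream Activator Sequence; 16 hr compound exposure at 37C, then 2 h LiveBLAzer B/G FRET substrate at room temperature, fluorescence read-out.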

[17] = molecular target: Estrogen receptor beta (Homo sapiens) (UniProt Q92731); test: qHTS assay to identify small molecule antagonists of the estrogen receptor beta (ER-beta) signaling pathway (AID 1259378; active = well fitted inhibition curve with a large enough effect in the signal ratio in the repeat runs, not every such curve was filed as active; the % refers to the signal ratio)
Procedure, shortened: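 ER-beta-UAS-bla HEK293T (GripTite) cells in 2% charcoal-stripped FBS medium were preincubated 6 hr at 37C, dosed with compound, then stimulated with 1 nM E2 (final) for 16 hr; beta-lactamase reporter read by B/G FRET fluorescence after 2 hr substrate loading.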

[18] = qHTS assay to identify small molecule agonists of the androgen receptor (AR) signaling pathway in the presence of an antagonist - cell viability counter screen (AID 1259379);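 also: MDA-kb2 human breast cancer cells carrying an MMTV luciferase reporter; series mostly up to about 92 µM; nearly all actives have a fitted effect of over 25% in size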
Procedure, shortened: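 Cytotoxicity is assessed by CellTiter-Fluor in MDA-kb2 cells carrying an MMTV-driven luciferase reporter. Cells receive 3.0uM nilutamide plus compounds at 15 concentrations and incubate 16 hr at 37C without CO2 before fluorescence reading.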

[19] = qHTS assay to identify small molecule agonists of the estrogen receptor beta (ER-beta) signaling pathway - cell viability counter screen (AID 1259380); also: nearly all actives have a fitted effect of over 30% in size; also: potency is read from the fitted curve at half-maximal effect
Procedure, shortened: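 Cytotoxicity is measured in parallel with the reporter screen: after 16 hr compound exposure at 37C and a 2 hr LiveBLAzer step, CellTiter-Glo is added to the same ER-beta-UAS-bla HEK293T wells and luminescence read after 30 min.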

[20] = qHTS assay to identify small molecule agonists of the sonic hedgehog signaling (Shh) pathway (AID 1259368; calls by dose curve;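 also: NIH/3T3-derived 3T3Gli1-Luc cells carrying a stable Gli1-driven firefly luciferase reporter; series mostly up to about 92 µM; nearly all actives have a fitted effect of over 15% in size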)
Procedure, shortened: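 Cells of a mouse NIH/3T3 clone stably expressing luciferase under the Gli1 transcriptional response element are exposed to test chemicals for 24 hr at 37 C. Pathway activation is detected as a rise in luminescence.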

Measured: Potency

CC(=O)OCC(=O)[C@@]12N=C(C)O[C@@H]1C[C@H]1[C@@H]3CCC4=CC(=O)C=C[C@]4(C)[C@H]3[C@@H](O)C[C@@]12C
not listed: [20]
inactive: all other assays above

CN(C)CCCN
not listed: [10] | [16] | [17]
inactive: all other assays above

O=C(O)CC(C(=O)O)C(CC(=O)O)C(=O)O (centres undefined)
not listed: [10] | [16] | [17] | [20]
inactive: all other assays above

OCCOCCOCCO
not listed: [20]
inactive: all other assays above

CC(C)CC(=O)CC(C)C
not listed: [9] | [10]
inactive: all other assays above

CCCCCCCCCCCCS
not listed: [10]
inactive: all other assays above

CC(=O)CC(=O)Nc1ccccc1
not listed: [9] | [10]
inactive: all other assays above

Cc1ccc2oc(=O)ccc2c1
not listed: [10]
inactive: all other assays above

CC(=O)c1ccccc1
not listed: [10] | [16] | [17]
inactive: all other assays above

CN(C)CCC(c1ccccc1)c1ccccn1 (centres undefined)
not listed: [9]
inactive: all other assays above

C[C@H]1C[C@H]2[C@@H]3CCC4=CC(=O)C=C[C@]4(C)[C@@]3(F)[C@@H](O)C[C@]2(C)[C@@]1(O)C(=O)CO
active: [5] 7.76 µM
not listed: [9] | [16] | [17]
inactive: all other assays above

O=[N+]([O-])c1ccc(/C=C/c2ccc([N+](=O)[O-])cc2S(=O)(=O)O)c(S(=O)(=O)O)c1
not listed: [10]
inactive: all other assays above

CC1=CCC2CC1C2(C)C (centres undefined)
inactive: all assays above

OCCOCCN1CCN(C2=Nc3ccccc3Sc3ccccc32)CC1
active: [19] 13.3 µM
not listed: [9] | [20]
inactive: all other assays above

CCCCCC(N)=O
not listed: [9]
inactive: all other assays above
